# Source: PubChem BioAssay
# Calls of active or inactive are those of the source.
# Columns and labels:
# [1] = biological target: Albumin (Bos taurus) (UniProt P02769); assay: compounds binding labelled BSA control protein – biochemical, small-molecule microarray, Alexa647 label, 635/667 nm fluorescence, artefact control for SMM control protein annotation, profiling panel (AID 1118); conditions: BSA-A647 binding, fluorescence 635 nm, higher = more signal;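 note: score merges 667 nm emission intensity and signal-to-noise per printed compound spot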
# [2] = probe aXIP binding to arrayed compounds – biochemical, NeuroSMM set, 635/667 nm fluorescence, primary screen (AID 1119); conditions: small-molecule microarray, higher = more signal, called active from +8 up or from −8 down;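 note: probe is the protein aXip251-270 applied at 1 µg/mL to compound-printed slides; binding of probe to printed compounds measured as 667 nm fluorescence plus signal to noise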
# [3] = probe aNOTCH3 binding on compound microarray – biochemical, small-molecule microarray, 635/667 nm fluorescence, primary screen (AID 1120); conditions: higher = more signal;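 note: probe is a biotin-tagged antibody raised against NOTCH3 rather than NOTCH3 protein; score merges spot fluorescence near 667 nm with spot signal to noise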
# [4] = probe aNOTCH2 binding on compound microarray – biochemical, small-molecule microarray, 635/667 nm fluorescence, primary screen (AID 1121); conditions: higher = more signal;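 note: score merges feature fluorescence read at 667 nm with its signal to noise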
# [5] = biological target: Carbonic anhydrase 2 (Homo sapiens) (UniProt P00918); assay: compounds binding carbonic anhydrase 2 – biochemical, small-molecule microarray, Alexa647-labelled CAII, profiling panel (AID 1122); conditions: CAII-A647 binding fluorescence, higher = more signal
# [6] = COS7 lysate on small-molecule microarray, probe aHis, 635 nm (AID 1123); conditions: COS7 cell lysate, fluorescence, higher = more signal;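 note: z-score combines 667nm fluorescence intensity with signal-to-noise per printed compound spot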
# [7] = probe aLAP1 signal on lysate-treated microarray – cell lysate, small-molecule microarray, COS7 lysate, primary screen (AID 1124); conditions: probe aLAP1, fluorescence, higher = more signal;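 note: lysate comes from COS7 cells expressing LAP1 and is applied at 0.3 µg/mL; score merges spot fluorescence near 667 nm with signal-to-noise over triplicate slides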
# [8] = tested on: Sam68 (KHDRBS1); assay: compounds binding KHDRBS1 protein – biochemical, small-molecule microarray, 635 nm fluorescence, primary screen (AID 1125); conditions: higher = more signal;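 note: score merges 667 nm channel intensity with signal to noise over triplicate slides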
# [9] = tested on: Chordin-like protein 2 (CHRDL2); assay: compounds binding chordin-like 2 – biochemical, small-molecule microarray, 635 nm fluorescence, primary screen (AID 1126); conditions: fluorescence 635 nm, higher = more signal;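 note: printed compound slides probed with Chrdl2 protein at 4 µg/mL for 1 h at 4 C; score merges 667 nm emission intensity with signal to noise over three replicate slides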
# [10] = biological target: Concanavalin-A (Canavalia ensiformis) (UniProt P02866); assay: compounds binding concanavalin A lectin – biochemical, small-molecule microarray, Alexa647 label, 635 nm, artefact control for SMM control protein annotation, primary screen (AID 1127); conditions: ConA-A647 binding fluorescence, higher = more signal;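 note: z combines 667 nm emission intensity with signal-to-noise across three replicate slides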
# Concanavalin-A (Canavalia ensiformis), sequence (P02866 whole entry, looked up): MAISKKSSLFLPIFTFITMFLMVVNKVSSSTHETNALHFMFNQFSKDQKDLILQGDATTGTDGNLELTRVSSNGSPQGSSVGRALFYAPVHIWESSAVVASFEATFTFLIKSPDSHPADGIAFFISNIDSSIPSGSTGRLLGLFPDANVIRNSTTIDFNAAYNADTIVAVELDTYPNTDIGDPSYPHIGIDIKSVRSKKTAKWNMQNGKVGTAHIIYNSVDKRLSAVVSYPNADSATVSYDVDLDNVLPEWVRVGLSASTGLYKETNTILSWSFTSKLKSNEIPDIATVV
# Albumin (Bos taurus), sequence (P02769 whole entry, looked up): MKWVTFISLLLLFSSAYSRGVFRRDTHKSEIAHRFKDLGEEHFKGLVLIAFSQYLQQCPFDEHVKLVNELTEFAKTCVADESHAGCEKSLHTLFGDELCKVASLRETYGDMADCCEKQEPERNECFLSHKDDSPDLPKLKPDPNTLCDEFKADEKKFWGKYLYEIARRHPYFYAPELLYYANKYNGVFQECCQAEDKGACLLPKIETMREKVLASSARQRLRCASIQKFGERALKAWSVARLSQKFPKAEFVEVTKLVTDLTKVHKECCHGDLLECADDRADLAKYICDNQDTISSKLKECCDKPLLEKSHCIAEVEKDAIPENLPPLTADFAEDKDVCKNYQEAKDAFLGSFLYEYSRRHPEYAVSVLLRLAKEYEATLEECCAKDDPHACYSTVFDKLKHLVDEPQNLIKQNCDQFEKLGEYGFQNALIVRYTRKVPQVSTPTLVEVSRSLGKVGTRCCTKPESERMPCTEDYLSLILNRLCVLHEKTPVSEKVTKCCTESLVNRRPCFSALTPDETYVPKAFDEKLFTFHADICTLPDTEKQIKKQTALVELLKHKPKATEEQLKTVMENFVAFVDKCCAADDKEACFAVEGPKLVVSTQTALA
SMILES,composite z-score [1],composite Z-score [2],composite z-score [3],composite z-score [4],composite z-score [5],composite z-score [6],composite z-score [7],composite z-score [8],composite z-score [9],composite z-score [10]
CN(C)CCCN1C(=O)[C@@]2(c3ccc([N+](=O)[O-])cc3)CC(=O)N(C3CCCCC3)[C@@H]2c2ccc(CO)cc21,-0.4,0.0831 (inactive),-0.0665,-0.0455,-0.622,-0.317,-0.233,-0.395,-0.137,0.209
Cc1ccccc1/C=C/C=O,-0.699,-0.0934 (inactive),-0.19,-0.171,-0.293,-0.256,-0.298,-1.35,-0.56,-0.485
COc1ccc([Si](C)(C)[C@@H]2[C@@H](CCO)O[C@]3(C(=O)N(Cc4ccc(N5C(=O)c6cccc7cccc5c67)cc4)c4ccccc43)[C@H]2C)cc1,0.308,0.77 (inactive),-0.252,-0.119,0.382,0.332,0.232,-0.276,-0.161,-0.259
Cc1ccc(S[C@]2(C(=O)NCCCN(C)C)CC(=O)N(Cc3ccccc3)[C@@H]2c2ccc(CO)cc2)cc1,-0.173,-0.72 (inactive),-0.279,0.027,0.621,0.018,0.973,-0.145,-0.85,-0.785
Cc1ccc(N2C(=O)c3ccccc3[C@](C)(C(=O)NCCN3CCOCC3)[C@@H]2c2ccc(CO)cc2)nc1,-0.657,-0.559 (inactive),-0.279,-0.14,0.494,-0.0207,0.0322,-1.39,-0.494,-0.828
O=C1O[C@@H](c2ccccc2)[C@@H](c2ccccc2)N2[C@@H](c3ccc(O)cc3)[C@]3(C(=O)Nc4ccccc43)[C@@H](C(=O)NC[C@H](O)c3ccccc3)[C@H]12,0.726,0.0895 (inactive),-0.242,-0.0885,0.699,1.66,-0.238,0.607,0.458,0.442
CCCC[C@H]1OB(O)C[C@H]2C1=C(COc1ccccc1)C[C@H]1C(=O)N(Cc3ccccc3)C(=O)[C@H]12,0.117,0.142 (inactive),0.0203,-0.108,0.602,0.383,0.154,0.868,0.0092,1.12
C/C=C/[C@H](CCn1cc([C@H](O)c2ccccc2)nn1)[Si](C)(C)c1ccc(OC)cc1,-0.7,-0.0164 (inactive),-0.359,-0.181,0.017,-0.092,0.612,-0.971,-0.4,-0.971
CCCNC(=O)[C@@]1(C)c2ccccc2C(=O)N(Cc2cc(C(F)(F)F)cc(C(F)(F)F)c2)[C@H]1c1ccc(CO)cc1,-0.549,0.147 (inactive),-0.198,-0.114,0.671,1.68,0.458,0.356,-1.08,-0.082
CC(C)(C)OC(=O)CC[C@@]1(C(N)=O)N=C(c2ccc(OCCCO)cc2)O[C@@H]1c1ccccc1N=[N+]=[N-],0.501,0.005 (inactive),0.191,-0.0241,0.616,2.08,-0.293,1.07,-0.409,1.13
CN(C)CCCCNC(=O)[C@@H]1C[C@@H]2C(=O)N[C@@H](CCCCN)C(=O)N2[C@@H]1c1cccc(OCCO)c1,-0.564,0.703 (inactive),-0.0918,0.0072,0.42,2.85,0.429,-0.266,-0.0061,0.344
O=C1OCC=C[C@H]2OC34C=CCN(Cc5ccccc5)C(=O)[C@H]3N(CCCO)C(=O)[C@@H]4[C@@H]12 (stereo not given in full),0.792,2.97 (inactive),0.577,0.0753,0.786,3.07,1.08,0.89,-0.888,0.226
CC1CC/C=C\[C@H]2OC34C=CCN(Cn5nnc6ccccc65)C(=O)[C@H]3N(CCCO)C(=O)[C@@H]4C2C(=O)O1 (stereo not given in full),0.757,0.372 (inactive),-0.272,-0.115,0.926,0.016,1.2,-0.119,-1.33,-0.668
Cc1ccc(S[C@]2(C(=O)NCc3ccccc3)CC(=O)N(Cc3cc(C(F)(F)F)cc(C(F)(F)F)c3)[C@@H]2c2ccc(CO)cc2)cc1,0.737,0.3 (inactive),-0.128,-0.208,0.433,1.03,1.28,-1.01,-0.568,-0.856
C=C(C)[C@@H]1CC=C(C(O)C2C=CC3C(=O)N(Cc4ccccc4)C(=O)C3N2n2cnnc2)CC1 (stereo not given in full),0.936,-0.619 (inactive),0.0297,-0.0907,0.751,0.341,-0.24,-0.0341,-0.918,0.317
C=CCOC(=O)[C@@H]1[C@H]2C(=O)O[C@H](c3ccccc3)[C@H](c3ccccc3)N2[C@H](c2ccc(OCCOC(=O)[C@H]3C[C@H]4C(=O)N[C@@H](CCCC[N+](C)(C)C)C(=O)N4[C@H]3c3cccc(OCCO)c3)cc2)[C@@]12C(=O)Nc1ccc(I)cc12,-0.707,0.629 (inactive),-0.0647,-0.142,0.465,0.93,0.341,1.19,1.19,1.1
CCOC(=O)C=Cc1cccc(OC)c1O,0.576,0.229 (inactive),-0.426,-0.14,-0.288,0.0252,-0.15,0.0147,-1.32,0.149
C=CCN1C(=O)[C@@]2(O[C@@H](CCO)[C@H]([Si](C)(C)c3ccc(OC)cc3)[C@H]2C)c2cc(NC(C)=O)ccc21,-0.0164,0.347 (inactive),0.307,-0.044,0.366,2.57,0.423,1.33,0.835,0.915
COCCCNC(=O)[C@@]1(C)c2ccccc2C(=O)N(Cc2ccccc2)[C@H]1c1ccc(CO)cc1,0.172,0.45 (inactive),-0.274,-0.189,0.397,2.62,0.848,0.203,-1.5,0.17
CC(C)CNC(=O)[C@@]1(C)c2ccccc2C(=O)N(C(C)C)[C@H]1c1ccc(CO)cc1,-1.44,-0.0662 (inactive),-0.146,-0.132,0.903,-0.445,-0.121,-1.06,-1.02,-2
COc1ccc([Si](C)(C)[C@@H]2[C@@H](CC(=O)N3Cc4ccccc4C[C@H]3CO)O[C@]3(C(=O)N(Cc4cccc(N5C(=O)COc6ccccc65)c4)c4ccccc43)[C@H]2C)cc1,0.566,1.33 (inactive),0.0905,-0.177,0.423,0.629,0.344,1.07,0.692,1.11
COc1ccc([Si](C)(C)[C@H]2[C@H](CC(=O)N3CCC[C@H]3CO)O[C@@]3(C(=O)N(c4ccccc4)c4ccccc43)[C@@H]2C)cc1,0.723,-0.352 (inactive),-0.191,-0.185,0.655,-0.0779,0.0352,-0.126,0.515,0.493
C=CCOC(=O)[C@@H]1[C@H]2C(=O)O[C@H](c3ccccc3)[C@H](c3ccccc3)N2[C@H](c2ccc(OCCOC(=O)[C@H]3C[C@H]4C(=O)N[C@@H](Cc5ccccc5)C(=O)N4[C@H]3c3ccc(O)cc3)cc2)[C@@]12C(=O)Nc1ccc(I)cc12,-0.893,1.43 (inactive),0.0092,0.27,0.554,0.931,1.17,1.29,1.12,1.16
COc1ccc(C(=O)Nc2cccc(CN3C(=O)[C@@]4(O[C@@H](CC(=O)N5Cc6ccccc6C[C@H]5CO)[C@H]([Si](C)(C)c5ccc(OC)cc5)[C@H]4C)c4ccccc43)c2)cc1,-1.04,0.008 (inactive),0.127,-0.14,0.576,1.15,-0.0148,1.04,1.38,1.08
CO[C@H]1O[C@H](CO)[C@@H](OC(=O)Nc2ccc3c(c2)OCO3)[C@H](OC(=O)Nc2ccc3c(c2)OCO3)[C@H]1OC(=O)Nc1ccc2c(c1)OCO2,0.733,0.204 (inactive),0.307,-0.0483,0.7,2.73,0.804,1.29,0.138,1.07
CCN(CC)c1ccc(N2CC=CC34O[C@@H]5/C=C\CCC(C)OC(=O)C5[C@H]3C(=O)N(CCCCCCO)[C@@H]4C2=O)cc1 (stereo not given in full),0.362,0.184 (inactive),-0.204,-0.224,0.548,-0.039,-0.458,-0.264,-0.143,-0.285
